A selection: hits, their analogues and other compounds. The true share with any hit is near 4.5%.
OvCa metastasis = Primary qHTS assay for Inhibitors of ovarian cancer metastasis using an organotypic tumor microenvironment (TME) model. Potency, µM (highest dose often 45.8 µM), without a hit: top-dose activity change, negative = inhibition, actives largely listed as inhibitors. SKOV3ip1-GFP adhesion/invasion on 3D omental model, fluorescence. 0.1% of 46,000 active;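 also: potency is read from the fitted curve at half-maximal effect; plate controls were DMSO wells for no effect and tomatine positive control wells for full effect; nearly all actives have a fitted effect of over 65% in size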
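Primary human omental fibroblast/mesothelial 3D culture pre-formed 48 h. SKOV3ip1-GFP cells added with compounds (0.36-46 umol/L), incubated 2 h RT/16 h 37 C, fixed; GFP cells quantified at 488/509 nm.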
NTMT1 inh = Primary qHTS for Inhibitors of N-terminal methyltransferase 1 (NTMT1): MTaseGlo Assay. NTMT1 MTase-Glo SAH luminescence, purified enzyme. Potency, µM (doses to about 114 µM), for inactives: at the highest dose activity change, negative = inhibition, hits mostly inhibitors. 2.5% of 59,000 active. N-terminal Xaa-Pro-Lys N-methyltransferase 1 (Homo sapiens), Q9BV86;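 also: potency is read from the fitted curve at half-maximal effect; plate controls were DMSO vehicle for no effect and no enzyme for full effect; nearly all actives have a fitted effect of over 65% in size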
Target sequence (Q9BV86 whole entry, looked up): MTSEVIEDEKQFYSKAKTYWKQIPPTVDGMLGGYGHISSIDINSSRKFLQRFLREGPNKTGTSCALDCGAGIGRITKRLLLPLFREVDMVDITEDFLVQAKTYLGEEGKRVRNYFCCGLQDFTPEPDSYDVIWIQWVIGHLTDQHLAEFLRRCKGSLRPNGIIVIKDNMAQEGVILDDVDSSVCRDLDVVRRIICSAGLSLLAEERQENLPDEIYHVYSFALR
HTT prom inh = Primary qHTS for Identification of Small Molecule Inhibitors of Huntingtin Promoter Activity | HEK293 HTT promoter firefly luciferase reporter, 24 h | Potency, µM (top dose mostly 57.5 µM), for inactives: at the top dose activity change, negative = inhibition, actives largely listed as inhibitors | 0.93% of 48,000 active; also: potency is read from the fitted curve at half-maximal effect; nearly all actives have a fitted effect of over 50% in size
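HEK293 luciferase promoter-reporter cells (2,500/well) plated 24 h, then compounds added at up to 57.5 uM final for 24 h at 37 °C. Firefly luminescence by Dual-Glo, normalized to vehicle (0%) and zero RLU (-100%).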
HTT-AS promoter = Primary qHTS for Identification of Small Molecule Activators of Huntingtin-Antisense Promoter Activity. HEK293 HTT-AS promoter firefly luciferase reporter, 24 h; response scale: percent change from vehicle, -100% = no light. Potency, µM (highest dose often 57.5 µM), for inactives: at the highest dose activity change, positive = activation, most hits filed as activators. 0.24% of 48,000 active. AID 1508624, 2021; also: potency is read from the fitted curve at half-maximal effect; nearly all actives have a fitted effect of over 55% in size
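HEK293 Fluc reporter, 2,500 cells/well, 24 h pre-culture; cpds up to 57.5 uM final, 24 h 37 degrees C; Dual-Glo, 10 min RT; normalized vehicle = 0%, zero RLU = -100%.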
DRV1 agonist = qHTS for Agonists of Human Resolvin D1 Receptor DRV1; AID 1346428, 2018; activation, % at 76.9 µM; 2.5% of 48,000 active; CHO-K1 GPR32 beta-arrestin PathHunter luminescence, 90 min; zero percent set by DMSO-only wells; Probable G-protein coupled receptor 32 (Homo sapiens), O75388;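 active = activation of at least 60% and not above a set upper limit, about 1 call in 100 departs from these limits; inconclusive = activation of 40% to 60%, or above that upper limit; inactive = activation under 40%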; also: 0% is about no effect
Target sequence (O75388 whole entry, looked up): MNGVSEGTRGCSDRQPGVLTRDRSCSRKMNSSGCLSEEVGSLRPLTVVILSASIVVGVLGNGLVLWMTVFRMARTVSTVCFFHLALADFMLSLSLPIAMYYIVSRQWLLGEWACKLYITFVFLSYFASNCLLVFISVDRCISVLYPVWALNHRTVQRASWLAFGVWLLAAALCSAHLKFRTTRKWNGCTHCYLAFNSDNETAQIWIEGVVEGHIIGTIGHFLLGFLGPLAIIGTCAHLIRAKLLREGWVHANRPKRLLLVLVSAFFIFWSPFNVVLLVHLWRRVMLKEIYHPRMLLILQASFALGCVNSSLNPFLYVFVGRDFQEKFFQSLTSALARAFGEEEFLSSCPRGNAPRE
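GPR32 activation in stably transfected CHO-K1 cells, detected as beta-arrestin recruitment by enzyme-fragment complementation. Compound exposure: 90 min, 37 °C.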
An asterisk follows results filed as active; i = inactive; ? = inconclusive; · = no result given; ! = repeats disagree; [ ] = another dose, or the depositor's remark. Unless noted, calls follow the shape of the dose curve; as a rule, active = well fitted curve in the direction sought with a large enough effect; inconclusive = small, poorly fitted or top-dose-only effect, or another doubt; inactive = no such curve, though single readings can be large; an effect the other way counts as inactive or inconclusive.

SMILES	OvCa metastasis	NTMT1 inh	HTT prom inh	HTT-AS promoter	DRV1 agonist
CC1(C)Cc2c(sc(NC(=S)NC(=O)c3ccccc3)c2C(=O)O)CO1	0%	79µM*!	-22%	-34%	·
CC(=O)O[C@@]12CO[C@@H]1C[C@H](O)[C@@]1(C)C(=O)[C@H](O)C3=C(C)[C@@H](OC(=O)[C@H](O)[C@@H](NC(=O)OC(C)(C)C)c4ccccc4)C[C@@](O)([C@@H](OC(=O)c4ccccc4)C12)C3(C)C (stereo not given in full)	·	-16%[29.8 µM]	·	·	·
COc1cc2[nH]c(=O)n(CCCC(=O)NCc3ccc(Cl)cc3)c(=O)c2cc1OC	i	-1%	-3%	-18%	2
Cc1cc(C)c2c(N)c(C(=O)Nc3ccccc3C(F)(F)F)sc2n1	i	2%	18%	?	89*
Cc1cccc(NC(c2cccc(Cl)c2)c2ccc3cccnc3c2O)n1 (stereo not given)	i	14%	10µM*	-38%	-13
COc1ccc(NC(=O)c2sc3nc4c(cc3c2N)CN(C(C)C)CC4)c(OC)c1	-8%	?	-14%	-22%	81*
CC1CCN(C(=O)c2cc(-c3cccc(Cl)c3)on2)CC1	i	·	·	·	28
COc1ccc(C2Nc3ccccc3C(=O)N2C2CCCC2)cc1COc1ccc(NC(C)=O)cc1 (stereo not given)	·	33%	·	·	·
Cc1ccc(/C=C/C(=O)Nc2nc(-c3cccs3)ns2)cc1	i	8%	-8%	-19%	70*
COc1ccc([C@H]2CNC(=O)C2)cc1OC1CCCC1	·	1%[57.5 µM]	·	·	·
COc1cccc(NC(=O)CSc2nnc(-c3cccc(OC)c3)o2)c1	4%	6%	60%	14µM*	78*
Cc1ccc(-n2ncc3c(NCC(C)C)ncnc32)c(C)c1	i	4%	-9%	17%	62*
O=C(CCn1cnc2onc(-c3ccc(F)cc3)c2c1=O)Nc1ccc(F)c(Cl)c1	-6%	8%	22µM*	-75%	7
COc1cc(OC)c(NC(=O)Nc2ccccc2OCc2cc(=O)n3cc(C)ccc3n2)cc1Cl	7%	-11%	15%	11%	-13
Cc1ccc(S(=O)(=O)N2CCCc3cc(NS(=O)(=O)c4ccc(F)c(C)c4)ccc32)cc1	-5%	3%	25µM*	-45%	-11
CCOC(=O)c1cnc2c(ccc3ccccc32)c1Nc1ccc(OC)cc1OC	-9%	-2%	-22%	-24%	-7
COc1cc2nc(N3CCN(C(=O)C4COc5ccccc5O4)CC3)nc(N)c2cc1OC (stereo not given)	9%	?	6%	4%	108*!
CCOc1ccc(Nc2nc3ccccc3n3c(CC)nnc23)cc1	-11%	-3%	-8%	-10%	-10
O=C(Nc1nnc(S(=O)(=O)N2CCCC2)s1)c1ccc(F)cc1	i	9%	-12%	-3%	64*
COc1ccccc1Nc1nn2c(=O)c3ccc(C(=O)NCc4cccs4)cc3nc2s1	i	?	-32%	-34%	-6
COc1ccc(CC2=NN3C([C@@H](CCc4ccccc4)[C@@H](C)O)=NC(C)C3C(=O)N2)cc1OC (stereo not given in full)	-9%	?	45%	7.7µM*	·
N#Cc1ccccc1Cn1c(=O)n(CCCCC(=O)NCc2ccc3c(c2)OCO3)c(=O)c2ccccc21	-3%	5%	-13%	-24%	-6
Cc1cccc(CNc2ncnc3ccc(-c4cccc(Cl)c4)cc23)c1	·	6%	·	·	·
CCOC(=O)c1noc2ncn(CC(=O)Nc3cc(Cl)ccc3OC)c(=O)c12	i	0%	-4%	-6%	12
N#Cc1cc2c(=O)n3ccccc3nc2n(-c2nnc(SCc3ccccc3F)s2)c1=O	4%	0%	-7%	-8%	5
SMILES	OvCa metastasis	NTMT1 inh	HTT prom inh	HTT-AS promoter	DRV1 agonist
Fc1ccc(-n2ncc3c(NC4CCCCCC4)ncnc32)cc1	-1%	-14%	14%	34%	80*
CC1CCCN(Cc2nc3c(c(=O)n(C)c(=O)n3C)n2Cc2ccc(Cl)cc2)C1 (stereo not given)	5%	6%	-5%	12%	-2
Cc1ccc(-n2c(-c3ccco3)nc3c(cnn3-c3ccc(C)cc3)c2=O)cc1	9%	-10%	-19%	-26%	0
Cc1ccc(-c2csc(N3CCC(C(N)=O)CC3)n2)cc1	·	3%[57.5 µM]	·	·	·
CC(C)(C)c1ccc(C(=O)Nc2ccc(-c3nc4ccccc4[nH]3)cc2)cc1	·	5%	·	·	·
O=C(Nc1cccc(F)c1)c1ccc(-c2ccccc2)s1	15%	3%	28%	?	68*
Cc1cccc(N2CCN(C(=O)C3CCN(S(=O)(=O)c4c(C)noc4C)CC3)CC2C)c1 (stereo not given)	i	11%	?	-33%	108*
CCc1ccccc1NS(=O)(=O)c1ccc(OC)c2ncccc12	5%	89µM*	-19%	-34%	14
Cc1cccc(/C=C(\C#N)c2nc3ccccc3c(=O)[nH]2)c1	11%	16%	-5%	-17%	0
COc1cc2[nH]c(=O)n(Cc3ccc(C(=O)N4CCN(c5ccc(Cl)cc5)CC4)cc3)c(=O)c2cc1OC	-2%	9%	14µM*	-50%	1
CN(C)c1ccc2nc3ccc(=[N+](C)C)cc-3sc2c1	1%	32µM*	-23%	-14%	-37
Cc1ccc(C)c2sc(N3CCN(C(=O)c4ccco4)CC3)nc12	0%	-7%	0%	-21%	88*
CC(C)C(=O)Nc1ccc2nc(SCCOc3ccccc3)sc2c1	5%	12%	10%	-9%	18
O=C(CCCCCCC(=O)Nc1ccc([C@H]2O[C@@H](CSc3nc(-c4ccccc4)c(-c4ccccc4)o3)C[C@@H](c3ccc(CO)cc3)O2)cc1)NO	-15%	43µM*!	64%	-6%	·
Cc1oc2c(c1C(=O)Nc1ccc(Cl)cc1F)C1=NCCN1C=N2	95%	11%	4%	2%	6
O=C(Nc1ccccc1F)c1nc(S(=O)(=O)Cc2ccccc2F)ncc1Cl	3.2µM*	8%	?	-90%	-26
CSc1ncc(Cl)c(C(=O)N(Cc2ccccc2Cl)C2CCS(=O)(=O)C2)n1 (stereo not given)	i	5%	-8%	-22%	13

From PubChem
